# GIRK2 act = Activators of human GIRK2-containing channels. HEK293 GIRK2/NPY4 cells, thallium flux fluorescence. AID 1259324. P48051. activation (% efficacy), % for hits at 37.5 µM. 34,000 tested, under 10 active;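 active = primary screen hit, no activity in plain HEK293 cells, and in GIRK2-only cells above 5% efficacy rising with concentration; inactive = the rest, including fluorescent compounds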;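 note: efficacy is normalized control-subtracted fluorescence 15 s after thallium addition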
# AMPAR-TARP mod = GluA2-stargazin AMPA receptor complex modulation; 40,000 tested, 3.5% active; O88602+P19491; calls only at 30 µM; HEK293 GluA2+stargazin, membrane potential dye (FDSS), glutamate EC50; hits were called plate by plate, in both directions; AID 1259245;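 active = any of four per-well response measures lying three or more SD from its plate-wide compound average, in either direction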
# * = called active by the depositor; i = inactive; · = no result given; + = active, no number. Many of the other results were omitted from the sample, so hits are more common in it than they were.
SMILES,GIRK2 act,AMPAR-TARP mod
O=C(NCC1CCN(C(=O)c2cccnc2)CC1)C(=O)Nc1ccc(C(F)(F)F)cc1,i,i
O=S(=O)(Nc1ccc(Br)cc1)N1CCCCCC1,·,+
O=S(=O)(NCC1CCN(Cc2ccsc2)CC1)c1cccs1,i,·
CCOC(=O)c1ccccc1NC(=O)CSc1c(C)cnc2c1c(=O)n(C)c(=O)n2C,i,i
Cc1cc(C)c(S(=O)(=O)N2CCN(c3cccc(C)c3C)CC2)c(C)c1,·,+
COc1cccc(N2C(=O)c3cccc4c(N5CCCCCC5)ccc(c34)C2=O)c1,·,i
CNC(=O)CSc1nc(-c2ccccc2)c(NC(=O)CCc2ccccc2)s1,i,+
CCn1c(=O)c(C(=O)Nc2cccc(OC)c2)c(O)c2ccccc21,i,i
Cn1c(=O)c2c(nc3n2CC(c2ccc(F)cc2)=NN3CCN2CCOCC2)n(C)c1=O,i,+
CCOc1ccc(OCCNC(=O)Cc2cccc3ccccc23)cc1,i,i
O=C(Nc1ccc2c(c1)CN(C(=O)c1ccco1)CC2)c1ccc2nsnc2c1,i,+
Cc1ccc(-c2cc(C(F)F)n3ncc(C(=O)n4c(C)nc5ccccc54)c3n2)cc1,·,i
CCCN(CCC)C(=O)Cn1c(C2CC(=O)N(Cc3ccc(F)cc3)C2)nc2ccccc21 (stereo not drawn),i,i
COc1ccc(NC(=O)NCC(O)Cc2ccccc2)cc1OC (stereo not drawn),i,i
CN1CCOc2ccc(NS(=O)(=O)c3ccc4c(c3)OCCO4)cc2C1=O,·,i
COc1ccc(CCn2c(C)nc3c(c(=O)c4ccccc4n3C)c2=O)cc1OC,·,i
Cc1cc(C(=O)Nc2cccc3c2C(=O)NC3=O)on1,i,+
COc1cc(Cl)c(C)cc1NC(=O)Cn1nc2c(cc1=O)CCCC2,i,i
O=C(CCCS(=O)(=O)c1ccccc1)Nc1nnc(Cc2cccs2)o1,i,·
COc1ccc(Cl)cc1NC(=O)Cn1c(C)cc(C)c(S(=O)(=O)c2ccccc2)c1=O,i,i
COc1ccc(Cl)cc1NC(=O)c1cc(S(=O)(=O)N2CCN(c3ccccc3F)CC2)ccc1F,·,i
Cc1ccc(CNC(=O)CC2Nc3cc(C)c(C)cc3NC2=O)cc1 (stereo not drawn),·,+
COc1ccc(S(=O)(=O)CCCC(=O)Nc2ccc(O)c(-c3nc4ccccc4s3)c2)cc1,i,i
COc1ccc(C(CNC(=O)c2cc(OC)cc(OC)c2)N2CCOCC2)cc1 (stereo not drawn),·,i
Cc1cc(C)c(S(=O)(=O)N2CCCOC2CNC(=O)C(=O)NCCN2CCOCC2)c(C)c1 (stereo not drawn),·,i
SMILES,GIRK2 act,AMPAR-TARP mod
O=S(=O)(Cc1nc(-c2ccc3c(c2)OCO3)no1)c1ccccc1,i,i
Nc1nc2ccc(OC(F)(F)F)cc2s1,i,+
COc1ccc(C(=O)N2C(=S)C(c3ccc(C)cc3)=NC2(C)C)cc1,i,i
O=C1CC(c2nc3ccccc3n2Cc2ccccc2F)CN1Cc1ccccc1 (stereo not drawn),·,+
CCOc1ccc(-n2nnnc2SC(C)C(=O)Nc2ccccc2C#N)cc1 (stereo not drawn),·,+
CN1C(=O)N(C)C2(CCN(S(=O)(=O)c3cccc(C(F)(F)F)c3)CC2)C1=O,i,i
Cc1cc(C)n(CCNC(=O)Cn2c(-c3cnccn3)nc3ccccc32)n1,i,i
CCCOc1cc(S(=O)(=O)NCc2ccc3c(c2)OCO3)ccc1Cl,·,i
CC(C)(C)N1CC(c2nc3ccccc3n2Cc2ccccc2Cl)CC1=O (stereo not drawn),·,+
COC(=O)N1CCC(CNC(=O)C(=O)NCc2cccs2)CC1,i,i
O=C(NCC1(c2ccccc2)CCOCC1)c1ccccc1C(F)(F)F,i,i
Cc1c(Cl)cccc1NC(=O)c1ccc(=O)n(Cc2cccc([N+](=O)[O-])c2)c1,i,i
Cc1ccc(C(=O)Nc2nnc(-c3cccs3)o2)cc1C,·,i
Cc1cccc2sc(N(CCN3CCOCC3)C(=O)c3ccc([N+](=O)[O-])o3)nc12,i,+
Cc1noc(C)c1S(=O)(=O)NCC(C)(O)c1ccc2c(c1)OCO2 (stereo not drawn),i,i
CCOc1cccc2sc(N(Cc3ccncc3)C(=O)c3ccc(S(=O)(=O)N(C)C)cc3)nc12,i,·
CC(C)COC(=O)Nc1nc(CC(=O)Nc2cccc(Cl)c2)cs1,i,·
CN1C=CC=C/C1=C(/C#N)c1nc(-c2ccccc2)cs1,i,+
COc1ccc(C)c2sc(N(CCN3CCOCC3)C(=O)c3ccc(Cl)cc3)nc12,·,i
O=C(CCCn1c(SCc2cccc([N+](=O)[O-])c2)nc2ccccc2c1=O)N1CCCC1,i,+
CCOc1ccc(OCCNC(=O)c2ccc([N+](=O)[O-])cc2)cc1,i,+
CCN(CC)CCSc1ccnc2c1c(=O)n(C)c(=O)n2C,i,+
O=C(CCN1C(=O)c2ccccc2S1(=O)=O)Nc1ccc(Cl)c([N+](=O)[O-])c1,i,i
Cc1ccc(C2=CC(c3ccc(Cl)cc3)n3nc(N4C(=O)CCC4=O)nc3N2)cc1 (stereo not drawn),·,+
Cc1ccc(N2C(=O)CCS2(=O)=O)cc1S(=O)(=O)NCCc1c[nH]c2ccccc12,i,i
SMILES,GIRK2 act,AMPAR-TARP mod
CN1C(=O)c2ccc(NC(=O)c3ccc(S(=O)(=O)N4CCc5ccccc5C4)cc3)cc2C1=O,·,i
CC(C)c1ccc(S(=O)(=O)NCC2CCN(C3CCCC3)CC2)cc1,·,+
O=C(NCC(c1ccc2c(c1)OCO2)N1CCN(c2ccccc2F)CC1)C(=O)Nc1ccon1 (stereo not drawn),i,i
COc1ccc(OC)c2sc(N(CCN3CCOCC3)C(=O)c3ccn(C)n3)nc12,i,i
CCn1nccc1C(=O)N(Cc1ccccn1)c1nc2c(OC)ccc(C)c2s1,i,i
Cc1onc(-c2ccccc2Cl)c1C(=O)Nc1ccc(-c2cn3cccnc3n2)cc1,·,i
NC(=O)CSc1nc(-c2ccccc2)c(NC(=O)c2cccc(Cl)c2)s1,i,+
O=[N+]([O-])c1cccc(NS(=O)(=O)c2ccc3ccccc3c2)c1,·,+
CC(=O)c1ccc(NC(=O)Cn2nc(C(=O)Nc3ccc(C)cc3)ccc2=O)cc1,i,i
COc1cccc(CNC(=O)Cn2c(=O)n(C(C)C)c(=O)c3nscc32)c1OC,i,i
COc1ccccc1CCNC(=O)c1cnn2c(C(F)F)cc(C)nc12,·,+
CCOC(=O)c1scc(-c2ccc(C)cc2)c1S(=O)(=O)N1CCN(c2ccccn2)CC1,i,+
CCC(=O)Nc1nnc(-c2ccc3c(c2)CCCC3)o1,i,i
COc1ccccc1NC(=O)c1ccc(COc2ccc(Cl)cc2)o1,·,i
Cc1cc(N2CCCC2)nc(N2CCN(C(=O)c3ccccc3)CC2)n1,·,+
COc1cc(/C=C/c2ccc3cccc(O)c3n2)ccc1OCc1ccccc1,·,i
CCc1ccc(S(=O)(=O)Nc2ccc3c(c2)N(C(=O)C(C)(C)C)CC3)s1,i,+
COc1ccc2nc(-c3ccc(C)c(NS(=O)(=O)c4cc(C)ccc4OC)c3)cn2n1,i,·
CC(=O)OC(Cn1nc(C)cc1C)Cn1c2ccccc2c2ccccc21 (stereo not drawn),i,i
O=S(=O)(Nc1ccc(Br)cc1)N1CCOCC1,·,i
CSCCC(C)(O)CNC(=O)COc1ccccc1C (stereo not drawn),i,i

# From PubChem BioAssay
